Source: the supplement of paper PMC8728848
The entries come from a sample that favours the strongest signals as a whole.

How the values were obtained:
Assay in all cases: glycan array binding signal (z-score within array); higher = stronger binding
Details in all cases: glycan notation: IUPAC condensed, linker removed; mutation: K176L
[1] = target: Fuc(a1-2)Gal(b1-4)GlcNAc(b1-3)Gal(b1-4)GlcNAc
Method in brief: (§1)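 Negative Z-scores can be read as non-binding. The Z-score is calculated within each array and then averaged across arrays of one protein sequence at different concentrations or buffers and across linkers. Arrays, 3228 in all, were curated from the Consortium for Functional Glycomics database and kept only where the protein sequence was available.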

[2] = target: Fuc(a1-2)Gal(b1-4)GlcNAc(b1-3)Gal(b1-4)GlcNAc(b1-3)Gal(b1-4)GlcNAc
Method in brief: as §1

[3] = target: Fuc(a1-2)[Gal(a1-3)]Gal(b1-3)GlcNAc(b1-2)Man(a1-3)[Fuc(a1-2)[Gal(a1-3)]Gal(b1-3)GlcNAc(b1-2)Man(a1-6)]Man(b1-4)GlcNAc(b1-4)GlcNAc
Method in brief: as §1

[4] = target: Fuc(a1-2)[Gal(a1-3)]Gal(b1-4)GlcNAc(b1-2)Man(a1-3)[Fuc(a1-2)[Gal(a1-3)]Gal(b1-4)GlcNAc(b1-2)Man(a1-6)]Man(b1-4)GlcNAc(b1-4)GlcNAc
Method in brief: as §1

[5] = target: Fuc(a1-2)[GalNAc(a1-3)]Gal(b1-4)GlcNAc
Method in brief: as §1

[6] = target: Fuc(a1-2)[GalNAc(a1-3)]Gal(b1-4)GlcNAc(b1-3)Gal(b1-4)GlcNAc(b1-3)Gal(b1-4)GlcNAc
Method in brief: as §1

[7] = target: Fuc(a1-3)[Gal(b1-4)]GlcNAc
Method in brief: as §1

[8] = target: Fuc(a1-3)[GalNAc(b1-4)]GlcNAc
Method in brief: as §1

[9] = target: Gal(a1-4)Gal(b1-3)GlcNAc(b1-2)Man(a1-3)[Gal(a1-4)Gal(b1-3)GlcNAc(b1-2)Man(a1-6)]Man(b1-4)GlcNAc(b1-4)GlcNAc
Method in brief: as §1

Gal(a1-4)Gal(b1-4)Glc = target: Gal(a1-4)Gal(b1-4)Glc
Method in brief: as §1

Gal(b1-3)GalNAc = target: Gal(b1-3)GalNAc
Method in brief: as §1

[10] = target: Gal(b1-3)GalNAc(b1-3)Gal(a1-4)Gal(b1-4)Glc
Method in brief: as §1

[11] = target: Gal(b1-3)GlcNAc(b1-3)Gal(b1-4)GlcNAc(b1-6)[Gal(b1-3)GlcNAc(b1-3)]Gal(b1-4)Glc
Method in brief: as §1

[12] = target: Gal(b1-3)[Fuc(a1-4)]GlcNAc(b1-3)Gal(b1-4)[Fuc(a1-3)]GlcNAc
Method in brief: as §1

[13] = target: Gal(b1-3)[GlcNAc(b1-6)]GalNAc
Method in brief: as §1

[14] = target: Gal(b1-4)GalNAc(b1-3)[Fuc(a1-2)]Gal(b1-4)GlcNAc
Method in brief: as §1

[15] = target: Gal(b1-4)GlcNAc(b1-2)Man(a1-6)[Man(a1-3)]Man(b1-4)GlcNAc(b1-4)GlcNAc
Method in brief: as §1

[16] = target: Gal(b1-4)GlcNAc(b1-3)Gal(b1-4)Glc
Method in brief: as §1

[17] = target: Gal(b1-4)GlcNAc(b1-3)Gal(b1-4)GlcNAc(b1-3)Gal(b1-4)GlcNAc
Method in brief: as §1

[18] = target: Gal(b1-4)GlcNAc(b1-3)[Gal(b1-4)GlcNAc(b1-6)]GalNAc
Method in brief: as §1

[19] = target: Gal(b1-4)GlcNAc(b1-6)[Gal(b1-3)]GalNAc
Method in brief: as §1

Gal3S6S(b1-4)GlcNAc6S = target: Gal3S6S(b1-4)GlcNAc6S
Method in brief: as §1

Gal6S(b1-4)Glc = target: Gal6S(b1-4)Glc
Method in brief: as §1

GalNAc(a1-3)GalNAc = target: GalNAc(a1-3)GalNAc
Method in brief: as §1

[20] = target: GlcNAc(a1-4)Gal(b1-3)GlcNAc
Method in brief: as §1

[21] = target: GlcNAc(a1-4)Gal(b1-4)GlcNAc(b1-3)Gal(b1-4)GlcNAc(b1-3)Gal(b1-4)GlcNAc
Method in brief: as §1

GlcNAc(b1-3)Gal(b1-4)Glc = target: GlcNAc(b1-3)Gal(b1-4)Glc
Method in brief: as §1

[22] = target: Kdn(a2-3)Gal(b1-4)[Fuc(a1-3)]GlcNAc
Method in brief: as §1

Man(a1-2)Man(a1-3)Man = target: Man(a1-2)Man(a1-3)Man
Method in brief: as §1

[23] = target: Man(a1-2)Man(a1-6)[Man(a1-3)]Man(a1-6)[Man(a1-2)Man(a1-2)Man(a1-3)]Man(b1-4)GlcNAc(b1-4)GlcNAc
Method in brief: as §1

B1: Gal 3 (Homo sapiens), P17931 (protein)
chain: MADNFSLHDALSGSGNPNPQGWPGAWGNQPAGAGGYPGASYPGAYPGQAPPGAYPGQAPPGAYHGAPGAYPGAPAPGVYPGPPSGPGAYPSSGQPSAPGAYPATGPYGAPAGPLIVPYNLPLPGGVVPRMLITILGTVKPNANILDFQRGNDVAFHFNPRFNENNRRVIVCNTLLDNNWGREERQSVFPFESGKPFKIQVLVEPDHFKVAVNDAHLLQYNHRVKKLNEISKLGISGDIDLTSASYTMI
With B1 the “glycan array binding signal (z-score)” value [1] was 5.06, the “glycan array binding signal (z-score)” value [2] was 5.51 and the “glycan array binding signal (z-score)” value [3] was 5.21. For the same binder, the “glycan array binding signal (z-score)” value [4] was 7.87, the “glycan array binding signal (z-score)” value [5] was 0.393 and the “glycan array binding signal (z-score)” value [6] was 5.28. The “glycan array binding signal (z-score)” value [7] was -0.265, the “glycan array binding signal (z-score)” value [8] was -0.262 and the “glycan array binding signal (z-score)” value [9] was -0.258. For the same binder, the “glycan array binding signal (z-score)” value (Gal(a1-4)Gal(b1-4)Glc) was -0.267, the “glycan array binding signal (z-score)” value (Gal(b1-3)GalNAc) was -0.269 and the “glycan array binding signal (z-score)” value [10] was -0.262. For the same binder, the “glycan array binding signal (z-score)” value [11] was 0.682, the “glycan array binding signal (z-score)” value [12] was -0.273 and the “glycan array binding signal (z-score)” value [13] was -0.27. The “glycan array binding signal (z-score)” value [14] was -0.267, the “glycan array binding signal (z-score)” value [15] was -0.271 and the “glycan array binding signal (z-score)” value [16] was 1.53. The “glycan array binding signal (z-score)” value [17] was 5.22, the “glycan array binding signal (z-score)” value [18] was -0.256 and the “glycan array binding signal (z-score)” value [19] was -0.268. For the same binder, the “glycan array binding signal (z-score)” value (Gal3S6S(b1-4)GlcNAc6S) was -0.261, the “glycan array binding signal (z-score)” value (Gal6S(b1-4)Glc) was -0.27 and the “glycan array binding signal (z-score)” value (GalNAc(a1-3)GalNAc) was -0.27. The “glycan array binding signal (z-score)” value [20] was -0.259, the “glycan array binding signal (z-score)” value [21] was 5.87 and the “glycan array binding signal (z-score)” value (GlcNAc(b1-3)Gal(b1-4)Glc) was -0.271. The “glycan array binding signal (z-score)” value [22] was -0.27, the “glycan array binding signal (z-score)” value (Man(a1-2)Man(a1-3)Man) was -0.268 and the “glycan array binding signal (z-score)” value [23] was -0.263.
